Assay outcomes (PubChem BioAssay)
CSC inhib = cancer stem cell viability inhibitors, primary screen, luminescence | 300,000 tested, 1.1% active | cancer stem cell-like cells viability | AID 2717, 2010 | inhibition, % at 7.5 µM; in the data active = inhibition above about 75%; tested in HMLE shEcad cells
aSyn 5UTR inh = MLPCN primary screen, SNCA 5' untranslated region; alpha-synuclein 5'UTR reporter, inhibitor activity; inhibition, % (tested at 7.5 µM); 300,000 tested, 0.82% active; in the data active = inhibition above about 60%;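 also: H4 neuroglioblastoma cells stably carrying SNCA 5'UTR luciferase fusion; 0% = DMSO wells and 100% = positive control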
Mdm2-MdmX inh = inhibitors of human Mdm2-MdmX association, primary screen, cell-based, luminescence, split luciferase, SaOS-2, uHTS; Protein Mdm4 (Homo sapiens) + E3 ubiquitin-protein ligase Mdm2 (Homo sapiens), …; SaOS-2 split-luciferase Mdm2/MdmX complementation; inhibition, % at 8 µM; 330,000 tested, 3% active;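 active = inhibition of at least 50% at 8 µM in the primary screen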
Target sequence (O15151 whole entry, looked up): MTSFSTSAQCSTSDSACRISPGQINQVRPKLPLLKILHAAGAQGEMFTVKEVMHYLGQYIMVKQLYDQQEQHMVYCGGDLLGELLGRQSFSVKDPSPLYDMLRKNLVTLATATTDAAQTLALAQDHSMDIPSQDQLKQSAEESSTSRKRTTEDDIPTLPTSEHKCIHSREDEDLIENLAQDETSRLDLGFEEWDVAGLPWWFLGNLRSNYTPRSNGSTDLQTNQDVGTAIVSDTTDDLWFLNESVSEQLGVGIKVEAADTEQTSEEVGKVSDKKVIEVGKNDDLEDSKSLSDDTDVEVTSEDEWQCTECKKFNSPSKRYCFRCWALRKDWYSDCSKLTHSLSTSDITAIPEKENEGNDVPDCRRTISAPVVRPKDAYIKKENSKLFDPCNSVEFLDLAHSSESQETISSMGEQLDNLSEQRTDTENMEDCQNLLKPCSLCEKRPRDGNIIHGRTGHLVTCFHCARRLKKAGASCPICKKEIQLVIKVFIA
Target sequence (Q00987 whole entry, looked up): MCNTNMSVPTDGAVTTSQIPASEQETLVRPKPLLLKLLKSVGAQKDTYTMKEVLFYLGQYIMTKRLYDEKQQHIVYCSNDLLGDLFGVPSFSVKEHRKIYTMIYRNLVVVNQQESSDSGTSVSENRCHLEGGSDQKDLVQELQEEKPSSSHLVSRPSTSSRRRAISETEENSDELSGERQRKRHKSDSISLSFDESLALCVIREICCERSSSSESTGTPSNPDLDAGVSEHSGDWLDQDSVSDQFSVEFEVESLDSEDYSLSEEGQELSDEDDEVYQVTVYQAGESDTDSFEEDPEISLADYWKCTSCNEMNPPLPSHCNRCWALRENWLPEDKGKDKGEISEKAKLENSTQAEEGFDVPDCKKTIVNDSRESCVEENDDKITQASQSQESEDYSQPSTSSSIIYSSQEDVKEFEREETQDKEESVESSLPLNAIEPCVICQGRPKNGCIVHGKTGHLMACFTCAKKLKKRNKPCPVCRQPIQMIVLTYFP
Gli-Sufu block = Gli-Sufu pathway antagonists, primary screen, luciferase luminescence, Sufu-KO-LIGHT cells, uHTS; Sufu-KO-LIGHT fibroblasts, Gli luciferase reporter luminescence; inhibition, % at 5 µM; 340,000 tested, 0.74% active; AID 588413, 2011;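 active = inhibition above about 55%, limit read from the data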;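 also: 0% = DMSO-treated cells and 100% = wells with medium but no cells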
697 NFkB inh = inhibitors of PMA/ionomycin-induced NF-kB reporter, 697 cells, primary screen, B-cell NF-kB inhibitor project, cell-based, luminescence, uHTS; 697 B-cell NF-kB luciferase reporter, 16 h; inhibition, % at 4 µM; 330,000 tested, 0.33% active; AID 435022, 2010; in the data active = inhibition above about 35%
Jurkat NFkB inh = inhibitors of induced NF-kB luciferase reporter, primary screen, TCR NF-kB activation inhibitor project, cell-based, luminescence, uHTS. Jurkat, PMA/ionomycin-induced NF-kB luciferase reporter. inhibition, % at 4 µM. 330,000 tested, 0.53% active; in the data active = inhibition above about 50%
697 NFkB conf = PMA/ionomycin-induced NF-kB reporter inhibitors, 697 retest, confirmation, B-cell NF-kB inhibitor project, cell-based, luminescence, single concentration. inhibition, % at 4 µM. AID 449746, 2010. 2,000 tested, 35% active. shares compounds with 697 NFkB inh. 697 B-cell NF-kB luciferase, 16 h; in the data active = inhibition mostly above about 28%, no sharp cut-off; inactive = mostly below about 22%
Starred values were filed as active, the others as inactive. Hits are enriched below; roughly 4.5% of the tested compounds scored in any of these assays.

CN(C)CCNC(=S)Nc1cccc(Cl)c1 was read as CSC inhib -6, aSyn 5UTR inh 17, Mdm2-MdmX inh 22, Gli-Sufu block -1, 697 NFkB inh 16 and Jurkat NFkB inh 10.
For COc1ccccc1N1CCN(C2CCCN(C(=O)CN3CCCCC3=O)C2)CC1 (stereo not drawn) the results were CSC inhib 22, aSyn 5UTR inh 17, Mdm2-MdmX inh 10, Gli-Sufu block 8, 697 NFkB inh 12 and Jurkat NFkB inh 2.
O=C(NCCC1CCCCN1S(=O)(=O)c1ccc(Cl)cc1)C(=O)NCc1ccncc1 (stereo not drawn) was read as CSC inhib 24, aSyn 5UTR inh 62*, Mdm2-MdmX inh -34, Gli-Sufu block 25, 697 NFkB inh 45*, Jurkat NFkB inh 3 and 697 NFkB conf 43*.
For CCSc1nnc([C@H](Cc2ccccc2)NC(=O)OC(C)(C)C)o1 the results were CSC inhib -13, aSyn 5UTR inh -8, Mdm2-MdmX inh 12, Gli-Sufu block 0, 697 NFkB inh 4 and Jurkat NFkB inh 13.
Screening Cc1cc(C)cc(NC(=O)c2nnn(Cc3cc(C)ccc3C)c2N)c1 returned aSyn 5UTR inh 50, Mdm2-MdmX inh 0, Gli-Sufu block 12, 697 NFkB inh 38*, Jurkat NFkB inh -8 and 697 NFkB conf 29*.
CC1CCC2(CC1)NC(=O)N(CC(=O)NCc1ccc(F)cc1)C2=O (stereo not drawn) was read as CSC inhib -21, Mdm2-MdmX inh 21, Gli-Sufu block -2, 697 NFkB inh 12 and Jurkat NFkB inh -9.
COc1ccc(/C=C2/SC(=S)N(CCC(=O)O)C2=O)cc1 was read as CSC inhib 9, aSyn 5UTR inh 98*, Mdm2-MdmX inh 25, Gli-Sufu block 27, 697 NFkB inh 74*, Jurkat NFkB inh 45 and 697 NFkB conf 75*.
C=CCNC(=O)NS(=O)(=O)c1ccc(C)cc1 was read as CSC inhib 0, aSyn 5UTR inh 8, Mdm2-MdmX inh 12, Gli-Sufu block 7, 697 NFkB inh -5 and Jurkat NFkB inh -7.
For O=C(C=Cc1ccccc1)Nc1ccccc1 the results were Gli-Sufu block -140.
For Cn1c(=O)[nH]c(NC2CCCCC2)c(N=O)c1=O the results were CSC inhib -18, aSyn 5UTR inh 18, Mdm2-MdmX inh 8, Gli-Sufu block -4, 697 NFkB inh -6 and Jurkat NFkB inh -7.
`CCN1CCN(C(=O)c2cc(=O)c3cc(C)ccc3o2)CC1` gave CSC inhib -6, aSyn 5UTR inh 16, Mdm2-MdmX inh -14, Gli-Sufu block -5, 697 NFkB inh -1 and Jurkat NFkB inh 6.
`COC(=O)c1c(-c2ccc(C)cc2)csc1NC(=S)NC(=O)c1ccc(F)cc1` gave CSC inhib -9, aSyn 5UTR inh 6, Mdm2-MdmX inh 23, Gli-Sufu block 6, 697 NFkB inh -24 and Jurkat NFkB inh -6.
`CCCCOc1ccc(NC(=O)C(=O)NCCCn2ccnc2)cc1` gave CSC inhib 26, aSyn 5UTR inh 66*, Mdm2-MdmX inh -30, Gli-Sufu block 23, 697 NFkB inh 54*, Jurkat NFkB inh 10 and 697 NFkB conf 58*.
For COC(=O)CN(C)C(=O)c1cccc(OC2CCN(S(=O)(=O)N(C)C)CC2)c1 the results were CSC inhib -11, aSyn 5UTR inh 3, Mdm2-MdmX inh 5, Gli-Sufu block 0, 697 NFkB inh -16 and Jurkat NFkB inh -3.
`C=C(C)C(=O)Nc1cccc(C2=NOC3(C2)C[C@H](C(N)=O)N(C(=O)c2ccccc2C(=O)c2ccccc2)C3)c1` (stereo partly drawn) gave CSC inhib -1, aSyn 5UTR inh 13, Mdm2-MdmX inh 6, Gli-Sufu block 9, 697 NFkB inh 23 and Jurkat NFkB inh 11.
Screening CC(C)Cn1c([N+](=O)[O-])nc2c1c(=O)[nH]c(=O)n2C returned CSC inhib 22, aSyn 5UTR inh -20, Mdm2-MdmX inh 34, Gli-Sufu block 6, 697 NFkB inh 37*, Jurkat NFkB inh 17 and 697 NFkB conf 30*.
Oc1ccc(N=Nc2ccc3ccccc3c2)cc1 was read as CSC inhib 111*, aSyn 5UTR inh -73, Mdm2-MdmX inh -231, Gli-Sufu block -90, 697 NFkB inh -400, Jurkat NFkB inh -122 and 697 NFkB conf -318.
For O=C(Nc1cc(C(=O)N2CCCC2)ccc1N1CCCC1)c1ccccc1F the results were CSC inhib -2, aSyn 5UTR inh 5, Mdm2-MdmX inh -19, Gli-Sufu block 4, 697 NFkB inh 44*, Jurkat NFkB inh 11 and 697 NFkB conf -5.
`COc1ccc(OCc2cccc(C(=O)NN)c2)cc1` gave CSC inhib 3, aSyn 5UTR inh 67*, Mdm2-MdmX inh -14, Gli-Sufu block -155, 697 NFkB inh 68*, Jurkat NFkB inh 6 and 697 NFkB conf 29*.
`COC(=O)c1c(NC(=O)c2cccc([N+](=O)[O-])c2)sc(C(N)=O)c1C` gave aSyn 5UTR inh 3, Mdm2-MdmX inh 25, Gli-Sufu block -16, 697 NFkB inh 39*, Jurkat NFkB inh 16 and 697 NFkB conf 50*.
For C=CCc1ccc(OCCCCNC2CCCC2)c(OC)c1 the results were CSC inhib 44, aSyn 5UTR inh -37, Mdm2-MdmX inh 22, Gli-Sufu block 28, 697 NFkB inh -4 and Jurkat NFkB inh 6.
For COc1ccc(-c2nsc3c(N4CCCC4)ncnc23)cc1 the results were CSC inhib 2, aSyn 5UTR inh 70*, Mdm2-MdmX inh 35, Gli-Sufu block -7, 697 NFkB inh -458, Jurkat NFkB inh -77 and 697 NFkB conf -348.
`CCC(=O)Nc1sc(Cc2ccc3c(c2)OCO3)c(C)c1C(N)=O` gave CSC inhib 8, aSyn 5UTR inh 11, Mdm2-MdmX inh 4, Gli-Sufu block -2, 697 NFkB inh -7 and Jurkat NFkB inh 3.
